Screening data as filed in PubChem BioAssay.
eIF4H FP inh: inhibitors of RNA binding by human eIF4H; Q15056; eIF4H fluorescence polarization binding assay; inhibition, % at 35 µM; 290,000 compounds, 0.94% hits;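 note: calls also rest on retests at 20 µM and on dose response follow-up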
PABP1 MLLE inh: blocks PAM2 peptide binding to the PABP1 MLLE domain. P11940. 360,000 compounds, 0.36% hits. GST-MLLE / FITC-PAM2 fluorescence polarization. inhibition, % at 20 µM. AID 588489; in the data active = inhibition above about 35%, passing the limit was not always enough
ALR inh: inhibitors of human sulfhydryl oxidase ALR | P55789 | purified ALR, DTT oxidation, H2O2 HRP-luminol luminescence | inhibition, % (no concentration beside the values) | 290,000 compounds, 3.8% hits | AID 485317;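 active = mean replicate inhibition above about 79%, with every replicate also reaching it, limit read from the data; inconclusive = only one of the two criteria met; inactive = mean below limit and not every replicate reaching it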
Target sequence (P55789 whole entry, looked up): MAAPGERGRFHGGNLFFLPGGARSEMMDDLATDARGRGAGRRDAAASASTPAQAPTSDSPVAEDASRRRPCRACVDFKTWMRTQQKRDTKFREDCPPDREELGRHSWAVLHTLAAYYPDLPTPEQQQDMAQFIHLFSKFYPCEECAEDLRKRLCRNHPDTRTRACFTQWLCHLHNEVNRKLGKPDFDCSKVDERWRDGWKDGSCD
Efflux pump mplx: antifungal efflux pump inhibition, Nile Red retention | inhibition, % at 10 µM | S. cerevisiae Candida pump triplex | 330,000 compounds, 0.44% hits;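 active = plate passing quality check with inhibition over a set limit, or well fluorescence over plate mean plus 4 SD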;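 note: Nile Red retained in pooled yeast measured as flow cytometry median fluorescence; higher means more Nile Red kept so more efflux inhibition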
UBC9 SUMO inh: inhibitors of human SUMOylation (UBC9). 290,000 compounds, 0.36% hits. HTRF SUMOylation assay, SAE1/SAE2 + UBC9, in vitro. AID 2006. P63279. inhibition, % at 35 µM; in the data active = inhibition above about 50%, passing the limit was not always enough; inconclusive = no clear call, values can overlap the other calls
Target sequence (P63279 whole entry, looked up): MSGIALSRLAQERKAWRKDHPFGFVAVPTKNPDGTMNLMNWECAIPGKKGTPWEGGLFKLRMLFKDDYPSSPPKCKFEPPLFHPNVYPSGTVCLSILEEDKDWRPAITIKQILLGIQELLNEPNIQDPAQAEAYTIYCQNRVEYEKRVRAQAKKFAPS
PABP polyA inh: blocks human PABP binding to poly(A) RNA. P11940. fluorescence polarization. inhibition, % at 35 µM. 290,000 compounds, 1% hits;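 note: calls also rest on retests at 20 µM and on dose response follow-up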
Of the large screens only hits and unclear results are named; the others gave an inactive call. Compounds with a hit are over-represented: about 4.7% of the library has one in this group of screens. Unless noted, the rule behind the calls is not given here.

COc1ccccc1CNC(=O)COC(=O)c1ccccc1-c1ccccc1	none (no result: eIF4H FP inh, ALR inh, UBC9 SUMO inh, PABP polyA inh)
CC(C)C(=O)NC(=S)Nc1c(Cl)ccc2nsnc12	eIF4H FP inh 79, PABP polyA inh 73 (no result: ALR inh)
O=S(=O)(c1cccc(-c2csc(-c3cccnc3)n2)c1)N1CCOCC1	ALR inh 99.2
CCCCCOCC1CC(C/C(C)=N/Nc2nc(-c3ccccc3)cs2)C(=O)O1 (stereo not given)	ALR inh 96
CCOC(=O)N1CCC(NC(=O)c2cc(C(=O)NCc3ccc(F)cc3)ccc2CO)CC1	none
O=C(OCC(=O)C12CC3CC(CC(C3)C1)C2)c1ccc(O)cc1	none (no result: eIF4H FP inh, UBC9 SUMO inh, PABP polyA inh)
CCOc1ccc(NC(=O)CSc2nccn2Cc2ccco2)cc1	none
CN(C)c1ccc(NC(=O)CCN2C(=O)c3cccc([N+](=O)[O-])c3C2=O)cc1	ALR inh 99.7
COCCSc1ccccc1C(=O)N1CCN(c2ccccc2)CC1	ALR inh 87.2
O=C(CSc1nc2ccccc2c(=O)[nH]1)c1cccs1	none
CCCCC(c1nnnn1CC1CCCO1)N1CCN(Cc2ccccc2)CC1 (stereo not given)	none
O=C(N/N=C/c1coc2ccc(Cl)cc2c1=O)c1cc(O)cc(O)c1	ALR inh 96
N=C1C(c2nc3ccccc3s2)=C(O)CN1c1ccccc1	none
Nc1nc2c(ncn2[C@@H]2O[C@H](CNS(=O)(=O)C3CC3)[C@@H](O)[C@H]2O)c(=O)[nH]1	none (no result: eIF4H FP inh, ALR inh, Efflux pump mplx, UBC9 SUMO inh, PABP polyA inh)
NS(=O)(=O)c1ccc(Nc2nc(-c3ccc(O)cc3O)cs2)cc1	ALR inh 98.8
Cc1cccc(/N=C/c2c(O)[nH]c3ccccc23)n1	none
Cc1cc(NS(=O)(=O)c2ccc(NC(=S)NC(=O)c3cccc(S(=O)(=O)N(C)C)c3)cc2)no1	none
C(=N\N1CCOCC1)/c1nc(-c2ccccc2)n2ccccc12	ALR inh 96
c1ccc2c(Nc3ccc4c(c3)OCCO4)c3c(nc2c1)CCC3	ALR inh 80
COc1cccc(N2CCN(Cc3nc4ccccc4c(=O)[nH]3)CC2)c1	none
O=C1C([N+](=O)[O-])=C(O)c2cccc3cccc1c23	eIF4H FP inh 85, PABP polyA inh 57 (no result: PABP1 MLLE inh)
CCOc1ccccc1C(=O)NCC(=O)NNC(=O)c1cccc(S(=O)(=O)Nc2ccc(OC)cc2)c1	none (no result: eIF4H FP inh, UBC9 SUMO inh, PABP polyA inh)
COc1ccc(S(=O)(=O)N(C)C[C@H]2Oc3ncc(Br)cc3C(=O)N([C@@H](C)CO)C[C@@H]2C)cc1	none (no result: eIF4H FP inh, ALR inh, Efflux pump mplx, UBC9 SUMO inh, PABP polyA inh)
CCN(CC)C(=N)/C(C#N)=N/Nc1ccc(C)cc1	ALR inh 98.6
COc1ccc(S(=O)(=O)Cc2ccc(C(=O)N3CCCC3)o2)cc1	ALR inh 93.7
CCOC(=O)/C=C/C(=O)OCC(=O)Nc1c(Cl)cccc1Cl	none
N=C1c2ccccc2CN1NC(=O)CC12CC3CC(CC(C3)C1)C2	none
CCOc1ccccc1CNC(=O)c1ccc(NC(=O)C2=C(C)OCCS2)cc1	none
Nc1ccc(-c2nc3cc(N)ccc3o2)cc1	ALR inh 93, UBC9 SUMO inh inconclusive
Cc1cc(O)c(/C=N/c2ccccn2)c(=O)o1	none
O=C(N/N=C/c1cccc(O)c1)c1ccccc1O	none
CO[C@H]1C=CO[C@@]2(C)Oc3c(C)c(O)c4c(O)c(c(C=NN5CCN(C6CCCC6)CC5)c(O)c4c3C2=O)NC(=O)C(C)=CC=C[C@H](C)[C@H](O)[C@@H](C)[C@@H](O)[C@@H](C)[C@H](OC(C)=O)[C@@H]1C	eIF4H FP inh inconclusive, UBC9 SUMO inh 52, PABP polyA inh inconclusive (no result: PABP1 MLLE inh, ALR inh, Efflux pump mplx)
COc1ccc(N)cc1NC(=O)CN1CCCC1	ALR inh 96.9
CC(=O)Nc1ccc(S(=O)(=O)N(C)c2ccc(OCC(=O)NCCc3ccccc3F)cc2)cc1	none (no result: eIF4H FP inh, ALR inh, Efflux pump mplx, UBC9 SUMO inh, PABP polyA inh)
N#Cc1c2c(c(NCCN3CCOCC3)n3c1nc1ccccc13)CCCC2	none
COc1ccc([C@H]2CC(=O)C=C(c3ccc4ncccc4c3)C2)cc1OC	none (no result: eIF4H FP inh, UBC9 SUMO inh, PABP polyA inh)
Cc1cc(Sc2nc(N)ncc2[N+](=O)[O-])ncn1	ALR inh 98.3
Cc1cc(=O)[nH]c2ccc(S(=O)(=O)Nc3ccc(O)cc3)cc12	ALR inh 99.4
Clc1ccccc1CSC1=NCCN1	none (no result: ALR inh)
COc1cc(/C=C/c2[nH]c(=O)[nH]c(=O)c2[N+](=O)[O-])cc([N+](=O)[O-])c1O	eIF4H FP inh 59.3, PABP polyA inh 61.3
Clc1ccc(-c2ccc(-c3nn4c(-c5ccco5)nnc4s3)o2)cc1	none (no result: eIF4H FP inh, UBC9 SUMO inh, PABP polyA inh)
CCC(c1nnnn1Cc1ccc2c(c1)OCO2)N1CCN(c2ccc(F)cc2)CC1 (stereo not given)	none
COc1cc([C@@H]2Oc3cc(C4Oc5cc(O)cc(O)c5C(=O)[C@H]4O)ccc3O[C@H]2CO)ccc1O (stereo not given in full)	ALR inh 99 (no result: eIF4H FP inh, UBC9 SUMO inh, PABP polyA inh)
CCCN1CCC(=O)N([C@H](CSc2ccc(OC)cc2)CC(C)C)CC1	ALR inh 99
COc1cc(/C=N/N2CCN(Cc3ccc(Cl)cc3)CC2)ccc1OC(C)=O	none
COc1ccccc1NS(=O)(=O)c1cc(NC(=O)Nc2cccc(C)c2)ccc1N1CCCCC1	PABP1 MLLE inh 38.1
Cc1cc(C)nc(Nc2ccccc2Br)n1	none
CC1(C)Cc2c(sc(NC(=O)COc3ccc(Cl)cc3)c2C#N)C(C)(C)N1	Efflux pump mplx 1.6
CC(OC(=O)/C=C/c1ccccc1)C(=O)Nc1cccc(C#N)c1 (stereo not given)	none (no result: eIF4H FP inh, ALR inh, UBC9 SUMO inh, PABP polyA inh)
CC(=O)Nc1ccc(-c2csc(Nc3ncccn3)n2)cc1	none
CCOc1ccc(C2NC(=O)C(C#N)=C(S)N2c2ccc(OC)cc2)cc1OC (stereo not given)	ALR inh 97
Cc1ccc(C(=O)NC(=C(Cl)Cl)S(=O)(=O)c2ccc(C)cc2)cc1	ALR inh 99
O=C(O)CC(C(=O)O)N1C(=O)/C(=C/C=C/c2ccco2)SC1=S (stereo not given)	eIF4H FP inh 99.9, PABP polyA inh 91.1 (no result: UBC9 SUMO inh)
CN(C)CCCN1C(=O)c2cccc3c([N+](=O)[O-])ccc(c23)C1=O	eIF4H FP inh inconclusive, PABP1 MLLE inh 57
Cc1ccc(-c2nc3ncccn3c2NC2CCCC2)o1	ALR inh 98.7
CCS(=O)(=O)N1CCN=C1SCc1cccnc1	ALR inh 98
O=C(Sc1nnc(-c2ccccc2)o1)N1c2ccccc2Sc2ccccc21	ALR inh 93
O=C(CCCc1ccccc1)NCCS(=O)(=O)N1CCN(c2ccccc2)CC1	none (no result: eIF4H FP inh, ALR inh, Efflux pump mplx, UBC9 SUMO inh, PABP polyA inh)
COc1cc(/C=C2\SC(=O)N(c3ccc(Cl)cc3)C2=O)cc([N+](=O)[O-])c1O	eIF4H FP inh 96, UBC9 SUMO inh 95 (no result: ALR inh, Efflux pump mplx)
CC(C)N=Cc1c(O)[nH]c2ccccc12	ALR inh 99
COc1ccc(-n2nnnc2C(CCc2ccccc2)N2CCN(C/C=C/c3ccccc3)CC2)cc1 (stereo not given)	none (no result: eIF4H FP inh, ALR inh, Efflux pump mplx, UBC9 SUMO inh, PABP polyA inh)
COc1ccc(OC)c(C(=O)N2CCCC(Nc3ccc(F)cc3)C2)c1 (stereo not given)	ALR inh 93.7
Cc1cccn2cc(CSc3ccccc3N)nc12	ALR inh 81.4
O=C(NC(=S)N(Cc1ccccc1)Cc1ccccc1)C1CCCCC1	none
COc1ccc(S(=O)(=O)n2nc(OC(=O)c3ccccc3)cc2N)cc1	none (no result: ALR inh)
